# Measured values published in article PMC7862700, “An all-to-all approach to the identification of sequence-specific readers for epigenetic DNA modifications on cytosine”.
# Key:
# Experiment in all cases: DAPPL (digital affinity profiling via proximity ligation, sequencing); 10 mM Tris-HCl pH 7.5, 50 mM NaCl, 1 mM DTT, 4% glycerol, room temperature, 30 min; GST-TFs on glutathione beads, 16-mer random dsDNA library, 0.1% formaldehyde crosslink after washing; high values mean tight binding
# Details in all cases: protein: recombinant; tags: N-terminal GST; dsDNA, one strand shown
# [1] = target: ELF4 (Homo sapiens, UniProt Q99607 1-663)
# Summary of the method: (§1)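 Human transcription factors fused to GST were expressed in yeast, captured on glutathione beads, given DNA barcodes and pooled with a GST-only negative control. Pools were incubated with 200 nmole of a 16-mer random double-stranded DNA library in Tris/NaCl/DTT/glycerol buffer at room temperature for 30 min. They were then washed, crosslinked with 0.1% formaldehyde, proximity-ligated (BsaI/T4 ligase, 1 h, 37 °C), PCR-amplified and sequenced on an Illumina NextSeq500. Binding signal is each 6-mer's read frequency for a factor divided by its frequency for the GST control.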
# [2] = target: T1, ELK4 (Homo sapiens, UniProt P28324-2 1-405)
# T1 sequence: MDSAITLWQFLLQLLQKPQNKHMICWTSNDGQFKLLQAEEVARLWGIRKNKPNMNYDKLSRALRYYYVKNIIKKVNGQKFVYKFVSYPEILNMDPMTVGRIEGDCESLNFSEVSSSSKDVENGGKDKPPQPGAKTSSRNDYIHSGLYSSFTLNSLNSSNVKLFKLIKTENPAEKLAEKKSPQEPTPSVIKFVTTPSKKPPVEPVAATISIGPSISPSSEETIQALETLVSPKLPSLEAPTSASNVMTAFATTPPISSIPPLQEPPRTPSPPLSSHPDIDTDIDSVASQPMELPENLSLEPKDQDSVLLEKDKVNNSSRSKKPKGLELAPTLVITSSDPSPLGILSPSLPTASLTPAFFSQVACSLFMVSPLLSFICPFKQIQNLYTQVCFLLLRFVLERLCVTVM
# Summary of the method: as §1
# [3] = target: T2, ETV2 (Homo sapiens, UniProt O00321 1-342)
# T2 sequence: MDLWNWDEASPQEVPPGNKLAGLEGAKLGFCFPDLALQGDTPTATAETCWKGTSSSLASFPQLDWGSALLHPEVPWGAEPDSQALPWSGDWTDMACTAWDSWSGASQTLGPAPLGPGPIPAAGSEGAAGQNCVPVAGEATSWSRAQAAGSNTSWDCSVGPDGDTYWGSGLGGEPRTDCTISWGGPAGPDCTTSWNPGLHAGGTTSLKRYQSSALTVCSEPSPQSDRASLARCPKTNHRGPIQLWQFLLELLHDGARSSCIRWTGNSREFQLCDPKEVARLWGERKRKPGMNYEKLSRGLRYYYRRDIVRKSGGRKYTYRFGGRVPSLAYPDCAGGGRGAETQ
# Summary of the method: as §1
# [4] = target: T3, ELF3 (Homo sapiens, UniProt P78545 1-371)
# T3 sequence: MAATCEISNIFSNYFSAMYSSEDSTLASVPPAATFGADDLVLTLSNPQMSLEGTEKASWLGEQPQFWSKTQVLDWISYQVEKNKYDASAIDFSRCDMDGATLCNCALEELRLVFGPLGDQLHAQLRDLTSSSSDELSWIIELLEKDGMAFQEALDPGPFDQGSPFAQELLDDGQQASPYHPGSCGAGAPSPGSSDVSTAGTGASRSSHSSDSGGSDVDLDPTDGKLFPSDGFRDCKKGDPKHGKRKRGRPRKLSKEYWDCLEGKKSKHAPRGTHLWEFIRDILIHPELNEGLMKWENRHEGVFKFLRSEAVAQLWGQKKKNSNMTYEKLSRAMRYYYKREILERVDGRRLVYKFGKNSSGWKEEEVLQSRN
# Summary of the method: as §1
# [5] = target: T4, ERF (Homo sapiens, UniProt P50548 1-548)
# T4 sequence: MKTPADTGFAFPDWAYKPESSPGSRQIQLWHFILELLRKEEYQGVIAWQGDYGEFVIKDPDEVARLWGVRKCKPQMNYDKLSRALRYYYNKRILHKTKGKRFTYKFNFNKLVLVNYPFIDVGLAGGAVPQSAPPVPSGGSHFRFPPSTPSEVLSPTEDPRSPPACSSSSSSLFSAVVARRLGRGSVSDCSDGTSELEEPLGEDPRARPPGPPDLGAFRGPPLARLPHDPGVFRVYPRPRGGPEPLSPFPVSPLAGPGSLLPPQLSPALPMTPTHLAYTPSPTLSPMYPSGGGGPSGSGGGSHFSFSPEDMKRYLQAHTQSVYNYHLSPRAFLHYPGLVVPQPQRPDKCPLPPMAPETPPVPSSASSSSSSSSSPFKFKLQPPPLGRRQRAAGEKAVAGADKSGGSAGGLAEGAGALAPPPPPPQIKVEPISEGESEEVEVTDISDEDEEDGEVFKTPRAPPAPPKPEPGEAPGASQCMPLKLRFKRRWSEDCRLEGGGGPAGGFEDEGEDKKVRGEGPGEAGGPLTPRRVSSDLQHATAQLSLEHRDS
# Summary of the method: as §1
# [6] = target: T5, ETV3L (Homo sapiens, UniProt Q6ZN32 1-361)
# T5 sequence: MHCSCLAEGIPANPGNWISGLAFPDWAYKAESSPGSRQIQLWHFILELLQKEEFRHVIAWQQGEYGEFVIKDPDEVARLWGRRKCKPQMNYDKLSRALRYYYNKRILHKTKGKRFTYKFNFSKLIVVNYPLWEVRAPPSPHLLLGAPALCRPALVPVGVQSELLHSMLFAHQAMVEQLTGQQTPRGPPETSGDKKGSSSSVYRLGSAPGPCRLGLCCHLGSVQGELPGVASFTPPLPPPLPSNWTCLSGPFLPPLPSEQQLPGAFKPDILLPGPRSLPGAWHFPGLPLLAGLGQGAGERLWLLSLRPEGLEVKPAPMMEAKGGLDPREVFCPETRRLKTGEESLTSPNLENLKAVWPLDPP
# Summary of the method: as §1
# [7] = target: T6, ETS2 (Homo sapiens, UniProt P15036 1-469)
# T6 sequence: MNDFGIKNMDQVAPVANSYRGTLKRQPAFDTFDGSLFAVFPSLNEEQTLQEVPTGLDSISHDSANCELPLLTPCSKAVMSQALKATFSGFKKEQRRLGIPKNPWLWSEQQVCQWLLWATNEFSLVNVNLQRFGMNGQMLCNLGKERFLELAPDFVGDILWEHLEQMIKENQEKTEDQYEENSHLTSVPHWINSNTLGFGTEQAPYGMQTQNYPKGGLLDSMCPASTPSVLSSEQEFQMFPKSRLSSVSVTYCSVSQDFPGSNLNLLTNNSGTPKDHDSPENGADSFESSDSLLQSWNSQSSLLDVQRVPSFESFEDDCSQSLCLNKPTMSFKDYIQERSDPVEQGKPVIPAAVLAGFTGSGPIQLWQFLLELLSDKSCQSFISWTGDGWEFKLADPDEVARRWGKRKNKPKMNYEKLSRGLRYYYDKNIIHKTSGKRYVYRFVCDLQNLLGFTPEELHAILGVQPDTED
# Summary of the method: as §1
# [8] = target: T7, ETV7 (Homo sapiens, UniProt Q9Y603 1-341)
# T7 sequence: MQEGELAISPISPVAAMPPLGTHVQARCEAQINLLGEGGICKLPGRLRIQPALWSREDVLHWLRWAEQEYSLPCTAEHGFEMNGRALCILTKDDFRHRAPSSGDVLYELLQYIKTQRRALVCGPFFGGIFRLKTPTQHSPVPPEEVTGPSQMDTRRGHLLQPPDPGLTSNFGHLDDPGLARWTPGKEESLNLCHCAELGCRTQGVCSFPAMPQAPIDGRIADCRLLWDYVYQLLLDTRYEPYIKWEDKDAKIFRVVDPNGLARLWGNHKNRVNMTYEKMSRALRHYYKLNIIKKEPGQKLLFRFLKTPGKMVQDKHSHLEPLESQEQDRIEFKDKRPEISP
# Summary of the method: as §1
# [9] = target: ETV6 (Homo sapiens, UniProt P41212 1-452)
# Summary of the method: as §1
# ELF4, sequence (Q99607 whole entry, the tested form may be a part): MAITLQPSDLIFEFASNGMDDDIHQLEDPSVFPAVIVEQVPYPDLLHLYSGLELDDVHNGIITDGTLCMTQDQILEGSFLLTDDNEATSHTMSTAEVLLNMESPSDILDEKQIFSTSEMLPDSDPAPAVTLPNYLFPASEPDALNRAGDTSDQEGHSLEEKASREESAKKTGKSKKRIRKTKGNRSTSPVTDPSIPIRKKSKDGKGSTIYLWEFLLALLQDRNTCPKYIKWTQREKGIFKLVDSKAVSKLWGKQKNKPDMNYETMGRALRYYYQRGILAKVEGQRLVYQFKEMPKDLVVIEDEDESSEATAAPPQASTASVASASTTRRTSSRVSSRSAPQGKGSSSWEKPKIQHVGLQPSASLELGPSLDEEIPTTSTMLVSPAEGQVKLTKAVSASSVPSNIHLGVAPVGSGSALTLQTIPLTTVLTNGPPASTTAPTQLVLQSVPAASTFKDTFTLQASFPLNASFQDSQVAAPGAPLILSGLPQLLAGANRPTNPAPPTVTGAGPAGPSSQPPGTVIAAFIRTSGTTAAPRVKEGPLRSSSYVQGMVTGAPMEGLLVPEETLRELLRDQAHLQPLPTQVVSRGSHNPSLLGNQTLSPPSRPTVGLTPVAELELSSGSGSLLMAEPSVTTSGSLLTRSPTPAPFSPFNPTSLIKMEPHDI
# ETV6, sequence (P41212 whole entry): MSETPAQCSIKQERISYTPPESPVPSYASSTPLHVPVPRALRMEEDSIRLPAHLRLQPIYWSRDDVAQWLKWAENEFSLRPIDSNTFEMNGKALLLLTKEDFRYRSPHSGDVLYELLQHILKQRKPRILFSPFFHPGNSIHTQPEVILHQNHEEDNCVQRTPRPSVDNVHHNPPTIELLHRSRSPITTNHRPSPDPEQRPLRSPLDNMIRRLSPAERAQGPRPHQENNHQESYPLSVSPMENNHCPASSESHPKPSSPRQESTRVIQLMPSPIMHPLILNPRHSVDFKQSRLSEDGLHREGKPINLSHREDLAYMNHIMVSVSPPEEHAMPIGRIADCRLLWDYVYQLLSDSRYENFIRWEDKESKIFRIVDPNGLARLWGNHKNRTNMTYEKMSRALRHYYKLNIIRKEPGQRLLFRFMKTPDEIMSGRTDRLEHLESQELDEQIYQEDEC
sequence,measurement,setting,value
TTGACG,binding signal,[1],"1.15 fold enrichment (6-mer frequency, TF over GST control)"
same,binding signal,[2],"1.21 fold enrichment (6-mer frequency, TF over GST control)"
same,binding signal,[3],"1.23 fold enrichment (6-mer frequency, TF over GST control)"
same,binding signal,[4],"1.21 fold enrichment (6-mer frequency, TF over GST control)"
same,binding signal,[5],"1.27 fold enrichment (6-mer frequency, TF over GST control)"
same,binding signal,[6],"1.12 fold enrichment (6-mer frequency, TF over GST control)"
same,binding signal,[7],"1.08 fold enrichment (6-mer frequency, TF over GST control)"
same,binding signal,[8],"1.19 fold enrichment (6-mer frequency, TF over GST control)"
same,binding signal,[9],"1.15 fold enrichment (6-mer frequency, TF over GST control)"
